Tau fil binding: tau filament binding; P10636; recombinant tau filaments, thioflavin S fluorescence, 15 h; filaments grown with octadecylsulfate alongside compound; Potency, µM (top dose mostly 57.1 µM), without a hit: top-dose activity change, negative = inhibition; hit rate 2% among 71,000; AID 596;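 also: % is scaled to controls: 0 for no effect and ±100 for the full control effect; actives lower thioflavin S fluorescence by blocking filaments or displacing dye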
Target sequence (P10636 whole entry, looked up): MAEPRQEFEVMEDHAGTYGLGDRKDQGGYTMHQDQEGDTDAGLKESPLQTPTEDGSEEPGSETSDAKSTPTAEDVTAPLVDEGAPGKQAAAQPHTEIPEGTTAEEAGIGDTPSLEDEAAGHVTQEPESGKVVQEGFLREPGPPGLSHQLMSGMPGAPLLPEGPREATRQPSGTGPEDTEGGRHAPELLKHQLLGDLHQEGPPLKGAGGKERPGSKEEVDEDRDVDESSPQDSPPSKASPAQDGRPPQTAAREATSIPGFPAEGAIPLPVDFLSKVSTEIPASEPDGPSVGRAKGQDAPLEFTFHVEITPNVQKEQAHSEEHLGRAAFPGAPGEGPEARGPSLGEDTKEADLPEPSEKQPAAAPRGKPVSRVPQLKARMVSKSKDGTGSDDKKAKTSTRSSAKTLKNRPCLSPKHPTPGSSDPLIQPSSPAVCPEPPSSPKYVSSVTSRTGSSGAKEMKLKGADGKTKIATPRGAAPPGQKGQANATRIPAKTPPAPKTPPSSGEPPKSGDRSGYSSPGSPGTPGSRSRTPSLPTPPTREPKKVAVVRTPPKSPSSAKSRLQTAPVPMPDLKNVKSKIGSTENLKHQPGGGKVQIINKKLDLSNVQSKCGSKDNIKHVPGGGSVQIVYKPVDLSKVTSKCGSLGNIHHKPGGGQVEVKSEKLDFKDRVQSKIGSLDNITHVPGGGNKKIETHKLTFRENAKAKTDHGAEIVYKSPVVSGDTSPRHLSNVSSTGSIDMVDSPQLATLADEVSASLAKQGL
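Read-out: ThS fluorescence, 450 nm excitation/510 nm emission; lower signal marks blocked filament formation or displaced dye. Tau at 1 uM with 30 uM ODS, 10 uM ThS, 5 mM DTT, 100 mM NaCl, 10 mM HEPES pH 7.4; 15 h, 37 C.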
CRE Fsk mod: CRE-bla signaling modulation under forskolin stimulation; CHO CRE-bla reporter (cAMP response element driving beta-lactamase), forskolin EC10, beta-lactamase ratio; Potency, µM (titrated, usually from 38.2 µM), inactives show top-dose activity change, negative = inhibition, actives largely listed as activators; hit rate 2.5% among 71,000; AID 662; active = well fitted activation curve with a large enough effect in the signal ratio, with a control signal flat, not every such curve was filed as active; inconclusive = small, poorly fitted or top-dose-only effect, or effect the other way, or a change in a side signal; the % refers to the signal ratio; also: % of control where 0% means no effect
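Beta-lactamase reporter under a cAMP responsive element in CHO cells; compounds tested in titration series against EC10 NKH 477, 3 h at 37 °C. Read-out: CCF4 FRET ratio 460nm/530nm (excitation 405nm) giving %Activity, fitted to AC50.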
HEK293 cAMP ctrl: counter-screen for TSHR agonists: cAMP increase in parental HEK293. parental HEK293 CNG cAMP sensor, membrane potential fluorescence. Potency, µM (doses to about 57.1 µM), for inactives: at the highest dose activation, most hits filed as activators. hit rate 2.5% among 73,000. AID 938; also: % of control where 0% means no effect; nearly all actives have a fitted effect of over 55% in size
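Counterscreen for endogenous-receptor signalling: CNG-channel HEK 293 cells report cAMP rise by membrane depolarization. After 60 min dye equilibration with 100 uM RO 20-1724, compounds incubated 30 min before bottom-read fluorescence at 590 nm.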
ERK AVP block: inhibitors of vasopressin-stimulated ERK signaling pathway; HEK293-V1b, vasopressin-stimulated pERK AlphaScreen; Potency, µM (titrated, usually from 57.5 µM), without a hit: at the top dose activity, negative = inhibition, actives largely listed as inhibitors; hit rate 0.99% among 72,000; AID 995; also: % is scaled to controls: 0 for no effect and ±100 for the full control effect; nearly all actives have a fitted effect of over 55% in size
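HEK293 cells stably expressing V1b receptor, seeded overnight in 1% FBS, were treated with compounds for 30 min at 37C, then stimulated 5 min with 25 nM vasopressin; phospho-ERK read by AlphaScreen SureFire after lysis.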
TSHR agonist: TSH receptor (human) agonism; Potency, µM (doses to about 57.1 µM), without a hit: at the highest dose activation, hits mostly activators; P16473; HEK293-CNG-TSHR cells (CNG channel as cAMP sensor), membrane potential dye, cAMP; hit rate 0.48% among 73,000; active = well fitted activation curve with a large enough effect in the main read-out, with a control signal flat, not every such curve was filed as active; inconclusive = small, poorly fitted or top-dose-only effect, or a change in a side signal; inactive = no such curve, though single readings can be large or run the other way; % of control where 0% means no effect;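 also: the control signal comes from parental cells without the receptor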
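HEK 293 cells stably expressing TSHR and a cAMP-gated CNG channel; parental CNG-only cells as counterscreen. Cells preloaded 60 min with membrane potential dye plus 100 uM RO 20-1724, then compound 30 min; fluorescence read at 590 nm.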
An asterisk follows results filed as active; [ ] = dose if it differs, or a comment. An excerpt weighted towards active compounds, which were near 7.4% of everything screened. Unless noted, calls follow the shape of the dose curve; as a rule, active = well fitted curve in the direction sought with a large enough effect; inconclusive = small, poorly fitted or top-dose-only effect, or another doubt; inactive = no such curve, though single readings can be large; an effect the other way counts as inactive or inconclusive. Potency is read from the fitted curve at half-maximal effect.

For CCOC(=O)N/N=C1/C[C@@H](O)[C@@H](O)[C@@H]2[C@@H]3C(=O)N(CC)C(=O)[C@H]3CC[C@@H]12 the results were HEK293 cAMP ctrl 1%[11.4 µM], ERK AVP block -9%[11.5 µM] and TSHR agonist -2%[11.4 µM].
For CO[C@@H]1COC(=O)C/C=C\[C@@H](C)COC(=O)[C@H](COCc2ccccc2)NC(=O)C/C=C\[C@H]1C the results were HEK293 cAMP ctrl 2%[11.4 µM], ERK AVP block 8%[11.5 µM] and TSHR agonist -6%[11.4 µM].
CCCCC#Cc1nc(NC)c2ncn([C@@H]3O[C@@H](CO)[C@H](O)[C@H]3O)c2n1 was read as Tau fil binding 7%, CRE Fsk mod 20µM*, HEK293 cAMP ctrl 0%, ERK AVP block inconclusive and TSHR agonist 6%.
For O=C(Nc1cccc(Cl)c1N1CCCC1)c1ccc(Br)o1 the results were Tau fil binding 21%, CRE Fsk mod 25%, HEK293 cAMP ctrl 25µM*, ERK AVP block 24% and TSHR agonist inconclusive.
N#Cc1ccc2ccn(CC(=O)NCc3ccccc3)c2c1 was read as Tau fil binding 2%, CRE Fsk mod -14%, HEK293 cAMP ctrl 12% and ERK AVP block -18%.
`Nc1ccc(C(=O)C[C@H](N)C(=O)O)cc1O` gave Tau fil binding -9%[11.4 µM], CRE Fsk mod -6%[7.6 µM], HEK293 cAMP ctrl 3%[11.4 µM], ERK AVP block 11%[11.5 µM] and TSHR agonist -5%[11.4 µM].
C[N+](C)(C)c1ncnc2c1ncn2[C@@H]1C[C@H](O)[C@@H](CO)O1 was read as Tau fil binding 9%[11.4 µM], CRE Fsk mod -3%[7.6 µM], HEK293 cAMP ctrl 6%[11.4 µM], ERK AVP block -11%[11.5 µM] and TSHR agonist 5%[11.4 µM].
For COc1cccc(-c2nc(C(N)=O)c3[nH]c(=O)n(-c4cccc(Cl)c4)c3n2)c1OC the results were Tau fil binding 83%, CRE Fsk mod 10µM*, HEK293 cAMP ctrl 2% and TSHR agonist 0%.
`CCn1c(=O)c(C(=O)NCCCO)c(O)c2ccccc21` gave Tau fil binding 10%, CRE Fsk mod 10µM*, HEK293 cAMP ctrl 8%, ERK AVP block -11% and TSHR agonist 7%.
Screening CCn1c(=N)c(C(=O)NC)cc2c(=O)n3cccc(C)c3nc21 returned Tau fil binding 14%, CRE Fsk mod inconclusive, HEK293 cAMP ctrl -7%, ERK AVP block 1% and TSHR agonist -6%.
O=C(Nc1ccc(N2CCOCC2)cc1)c1cc2ccccc2o1 was read as HEK293 cAMP ctrl 0% and TSHR agonist -5%.
`CCOc1cc(C(=O)N2CCN(c3ccccc3)CC2)cc(OCC)c1OCC` gave Tau fil binding -15%, CRE Fsk mod 2%, HEK293 cAMP ctrl inconclusive, ERK AVP block -14% and TSHR agonist inconclusive.
CCCCn1c(=NC(=O)c2cccnc2)c(C(=O)OCC)cc2c(=O)n3ccccc3nc21 was read as Tau fil binding 166%, CRE Fsk mod inconclusive, HEK293 cAMP ctrl -9%, ERK AVP block 18% and TSHR agonist -5%.
Screening COc1ccc2nc(C)cc(Nc3ccc(N4CCOCC4)cc3)c2c1 returned Tau fil binding 5µM*, CRE Fsk mod inconclusive, HEK293 cAMP ctrl -53%, ERK AVP block inconclusive and TSHR agonist inconclusive.
`Cn1c(C(=O)Nc2ccc3c(c2)OCO3)cc2sccc21` gave Tau fil binding 13µM*, CRE Fsk mod inconclusive, HEK293 cAMP ctrl -14%, ERK AVP block inconclusive and TSHR agonist -14%.
For C=CCOC(=O)C(C#N)c1nc2ccccc2nc1N1CCN(Cc2ccc3c(c2)OCO3)CC1 (configuration not stated) the results were Tau fil binding 1.3µM*, CRE Fsk mod inconclusive, HEK293 cAMP ctrl -89%, ERK AVP block inconclusive and TSHR agonist inconclusive.
`COc1ccc(-c2nn(-c3ccccc3)cc2C(=O)O)cc1` gave Tau fil binding -9%, CRE Fsk mod -6%, HEK293 cAMP ctrl 4% and TSHR agonist 1%.
For CCC(=O)c1ccc(OCC(=O)O)cc1 the results were Tau fil binding 1%, CRE Fsk mod -4%, HEK293 cAMP ctrl 4%, ERK AVP block 13% and TSHR agonist 1%.
Cc1cccn2c(=O)c3cc(C#N)c(=O)n(-c4c(C)n(C)n(-c5ccccc5)c4=O)c3nc12 was read as Tau fil binding 0%, CRE Fsk mod 1%, HEK293 cAMP ctrl -11%, ERK AVP block -17% and TSHR agonist 3%.
`COc1ccc(C)cc1NC(=O)CSc1nnc(-c2cc3cccc(OC)c3o2)n1N` gave Tau fil binding 57%, CRE Fsk mod 21%, HEK293 cAMP ctrl 16µM*, ERK AVP block -7% and TSHR agonist inconclusive.
NCCC1([N+](=O)[O-])CCNCC1 was read as Tau fil binding -4%[11.4 µM], CRE Fsk mod -1%[7.6 µM], HEK293 cAMP ctrl 2%[11.4 µM], ERK AVP block 5%[11.5 µM] and TSHR agonist -1%[11.4 µM].
Screening Cc1c(C)n(C)c2ccc(C(=O)NCc3cccs3)cc12 returned Tau fil binding 23%, CRE Fsk mod 8%, HEK293 cAMP ctrl 23%, ERK AVP block 13µM* and TSHR agonist 17%.
CCN(CC)S(=O)(=O)c1cccc(-c2nnc(SCC#N)n2Cc2ccccc2)c1 was read as Tau fil binding -14%, CRE Fsk mod 9%, HEK293 cAMP ctrl inconclusive, ERK AVP block -2% and TSHR agonist inconclusive.
Screening COc1ccc2c(c1)O[C@H](c1cccc(C(F)(F)F)c1)[C@@H](O)C2=O returned HEK293 cAMP ctrl 4%[11.4 µM], ERK AVP block 10%[11.5 µM] and TSHR agonist -1%[11.4 µM].
Screening COc1cc([C@H](O)CO)ccc1O returned Tau fil binding -7%, CRE Fsk mod 6%, HEK293 cAMP ctrl 0% and ERK AVP block 23%.
Screening COc1ccccc1S(=O)(=O)Cc1ccc(C(=O)N2CCN(c3ccccc3)CC2)o1 returned Tau fil binding -5%, CRE Fsk mod 7%, HEK293 cAMP ctrl 19%, ERK AVP block -16% and TSHR agonist 12%.
CCN1CCN(c2oc(COc3ccc(-c4ccccc4)cc3)nc2C#N)CC1 was read as Tau fil binding 324%, CRE Fsk mod 5µM*, HEK293 cAMP ctrl inconclusive, ERK AVP block -5% and TSHR agonist inconclusive.
COc1ccc2c(c1)Sc1ccccc1N2CCN(C)C was read as Tau fil binding 16µM*, CRE Fsk mod -5%, HEK293 cAMP ctrl -20%, ERK AVP block inconclusive and TSHR agonist -4%.
For O=C(c1cc2nc(-c3ccccc3)cc(-c3ccccc3)n2n1)N1CCN(C(=O)c2ccco2)CC1 the results were Tau fil binding 68%, CRE Fsk mod 3.2µM*, HEK293 cAMP ctrl inconclusive, ERK AVP block -10% and TSHR agonist inconclusive.

Compound activity (PubChem)
